# An excerpt weighted towards active compounds, which were near 1.1% of everything screened.
# VDR inh – Inhibitors of the vitamin D receptor (VDR): qHTS; Vitamin D3 receptor (Homo sapiens), P11473; VDR-SRC2-3 peptide fluorescence polarization, 2 h; Potency, µM, without a hit: max response, negative = inhibition, hits mostly inhibitors; hit rate 0.93% among 400,000; AID 504847, 2011
#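 Inhibition of the VDR/SRC2-3 peptide interaction is quantified by fluorescence polarization. Compounds (23 nl, pintool) incubate with the reagents for 2 hours at ambient room temperature.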
# GLS inhibitor – qHTS for Inhibitors of Glutaminase (GLS); GLS enzymatic activity, qHTS titration; hit rate 0.21% among 410,000; Potency, µM (series often up to 45.5 µM), for the others: at the highest dose activity change, negative = inhibition, most hits filed as inhibitors; Glutaminase kidney isoform, mitochondrial (Homo sapiens), O94925; AID 624170, 2012
#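 Two-point fluorescence kinetic (t0, 30 min RT) for hKGA; glutamate detected via glutamate oxidase–HRP–Amplex Red. Substrate: 1 mM L-glutamine solution; buffer 45 mM KH2PO4, pH 8.2.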
# PGK inhibitor – qHTS Assay to Find Inhibitors of Phosphoglycerate Kinase; Potency, µM (doses to about 57.5 µM), inactives show at the top dose activity change, negative = inhibition, most hits filed as inhibitors; hit rate 0.043% among 380,000; PGK/GAPDH coupled, Kinase-Glo luminescence, 60 min; Phosphoglycerate kinase, glycosomal (Trypanosoma brucei brucei), P07378; AID 602233, 2012; also: nearly all actives have a fitted effect of over 60% in size
#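 Luminescent ATP detection (Kinase-Glo Plus) follows a 60-minute room-temperature incubation, with wells lacking PGK as controls. Buffer: 100 mM TEA (pH 7.6), 5 mM MgCl2, 0.01% Tween-20. Coupling enzyme GAPDH (100 nM final) supplies unstable 1,3-BPG in-well.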
# Pin1 inh – qHTS Assay to Find Inhibitors of Pin1 | Peptidyl-prolyl cis-trans isomerase NIMA-interacting 1 (Homo sapiens), Q13526 | Pin1 FP peptide displacement, HiFluor488, 10 min | Potency, µM (series often up to 115 µM), for inactives: at the highest dose activity, negative = inhibition, hits mostly inhibitors | hit rate 0.009% among 390,000 | AID 504891, 2011; active = well fitted inhibition curve with a large enough effect in the polarisation, with a control signal flat, not every such curve was filed as active; inconclusive = small, poorly fitted or top-dose-only effect, or effect the other way, or a change in a side signal; inactive = no such curve, though single readings can be large or run the other way; the % refers to the polarisation
# Target sequence (Q13526 whole entry, looked up): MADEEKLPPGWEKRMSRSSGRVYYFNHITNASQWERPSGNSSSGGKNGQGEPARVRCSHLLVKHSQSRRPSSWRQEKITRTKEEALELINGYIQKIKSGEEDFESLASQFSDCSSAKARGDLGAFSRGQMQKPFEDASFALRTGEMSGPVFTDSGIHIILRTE
# Tb PFK block – qHTS Assay to Find Inhibitors of T. brucei phosphofructokinase; T. brucei PFK, ADP-Glo luminescence; Potency, µM (doses to about 57.5 µM), without a hit: top-dose activity, negative = inhibition, most hits filed as inhibitors; hit rate 0.17% among 330,000;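 also: 0% = uninhibited 1x PFK enzyme wells and -100% = no-enzyme wells; nearly all actives have a fitted effect of over 60% in size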
# Target sequence (O15648 whole entry, looked up): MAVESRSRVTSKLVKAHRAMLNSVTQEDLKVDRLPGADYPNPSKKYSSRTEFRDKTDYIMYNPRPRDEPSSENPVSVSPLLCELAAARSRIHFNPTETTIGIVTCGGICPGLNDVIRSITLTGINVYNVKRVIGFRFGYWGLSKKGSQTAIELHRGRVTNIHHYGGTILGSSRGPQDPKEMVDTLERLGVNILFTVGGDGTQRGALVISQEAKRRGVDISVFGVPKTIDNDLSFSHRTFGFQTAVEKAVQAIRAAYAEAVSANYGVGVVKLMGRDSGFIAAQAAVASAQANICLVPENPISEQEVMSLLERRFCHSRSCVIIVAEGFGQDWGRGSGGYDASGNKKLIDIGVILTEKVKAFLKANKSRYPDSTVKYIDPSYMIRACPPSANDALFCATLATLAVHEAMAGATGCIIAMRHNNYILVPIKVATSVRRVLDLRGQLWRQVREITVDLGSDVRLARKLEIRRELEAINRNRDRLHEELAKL
#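 Compounds were pin-transferred as a titration series up to 57 uM into substrate buffer (0.5 mM F6P, 0.1 mM ATP, pH 8.0), then 1.25 nM PFK was added and reactions ran 45 min before ADP-Glo detection.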
# * = called active by the depositor; i = inactive; u = inconclusive; x = no result given. Unless noted, calls follow the shape of the dose curve; as a rule, active = well fitted curve in the direction sought with a large enough effect; inconclusive = small, poorly fitted or top-dose-only effect, or another doubt; inactive = no such curve, though single readings can be large; an effect the other way counts as inactive or inconclusive. Unless noted, % is scaled to controls: 0 for no effect and ±100 for the full control effect; potency is read from the fitted curve at half-maximal effect.
SMILES,VDR inh,GLS inhibitor,PGK inhibitor,Pin1 inh,Tb PFK block
COc1cc(C(=O)Oc2c(Sc3ccccc3)c(C)nn2-c2ccccc2)cc(OC)c1OC,u,21%,i,3%,x
O=C(O)c1cccc(N2C(=O)c3cc([N+](=O)[O-])cc4cc([N+](=O)[O-])cc(c34)C2=O)c1,56µM*,u,25µM*,x,-12%
CC(=O)OCC(=O)[C@@]12OC3(CCCC3)OC1CC1C3CCC4=CC(=O)C=C[C@@]4(C)[C@]3(F)C(O)C[C@]12C (stereo partly specified),-11%,-5%,x,x,x
Cc1ccc2nc(-c3ccc(O)c(O)c3)cn2c1,16%,20µM*,u,1%,u
Oc1ccc(-c2csc(-c3ccccc3)n2)cc1O,13%,u,x,u,-13%
CCC1(c2ccc(Cl)cc2)NC(=S)N(c2ccc(C)cc2)N1 (stereo unspecified),79µM*,5%,17%,2%,-6%
O=C(Nc1cccc(F)c1)N1CCC2(CC1)CCN(C(=O)c1cc(C(F)(F)F)cc(C(F)(F)F)c1)CC2,-7%,x,x,x,x
O=C(CSc1nc2ccccc2o1)NC1CCCC1,11%,-1%,-4%,-1%,-5%
Cc1ccc(-n2nc3cc(C)c(N)cc3n2)cc1,u,5%,0%,-2%,-5%
CC(=O)n1cc(N(C(=O)CCl)c2ccc(Cl)cc2)c2ccccc21,50µM*,10%,5%,u,-3%
C=CCn1c(SCC(C)=O)nc2scc(-c3ccco3)c2c1=O,79µM*,-5%,-6%,-12%,u
Cc1cccc(NC(=O)C(Cc2ccccc2)n2cccc2)c1C (stereo unspecified),-8%,4%,0%,2%,x
COC(=O)c1cccc(N2C(=O)C(Cl)=C(N3CCOCC3)C2=O)c1,u,-1%,-12%,13%,-7%
O=C1[C@@H]2C[C@@H]3C[C@H]1C[C@@](O)(C3)C2,9%,0%,x,x,x
CCOC(=O)c1ccccc1NC(=O)c1ccccc1SC,-7%,0%,x,1%,9%
CC(C)(C)OC(=O)C1=NOC2(C=CC(=O)C=C2)C1,28µM*,x,x,x,x
CC1=C(C)/C(=N\OS(=O)(=O)c2ccccc2)C=CC1=O,35µM*,8%,-4%,7%,0%
Cc1ccc2oc(=O)c3cc(C(=O)NCCCOC(C)C)sc3c2c1,-2%,4%,-12%,2%,x
CCC(=O)N(C)C[C@@H]1Oc2ncc(Br)cc2C(=O)N([C@H](C)CO)C[C@H]1C,x,6%,-4%,x,x
Nc1nc2ccc(O)cc2s1,1%,13µM*,i,-4%,-4%
COc1ccc(NC(=O)c2cc(S(=O)(=O)N3CCCC(C)C3)cn2C)c(OC)c1 (stereo unspecified),-12%,9%,1%,-1%,x
CC(=O)NC1C(=O)N(CCN2CCOCC2)c2ccc(C)cc21 (stereo unspecified),u,u,20µM*,50µM*,-25%
CC(C)(C)C1=CC(=O)C(=O)C(C(C)(C)C)=C1,u,5.6µM*,x,-3%,u
O=C(O)c1ccc(NS(=O)(=O)c2cc(Cl)ccc2Cl)cc1,-5%,6%,-2%,-7%,4%
CC(=O)NC1C(=O)N(CCN2CCOCC2)c2ccc(Cl)cc21 (stereo unspecified),u,u,u,-20%,u
SMILES,VDR inh,GLS inhibitor,PGK inhibitor,Pin1 inh,Tb PFK block
COc1ccc(C(CNC(=O)C(=O)NC2CCCC2)N2CCN(C)CC2)cc1 (stereo unspecified),-7%,-3%,3%,1%,-13%
CCOc1ccc(NC(=O)Cn2nc(CC)n3c(cc4sccc43)c2=O)cc1,-15%,-2%,i,5%,x
CCN(CC)CCC(=O)N1c2ccccc2Sc2ccc(C(F)(F)F)cc21,28µM*,15%,x,x,x
CC1(C)S[C@H]2C(NC(=O)[C@@H](N)c3ccc(O)cc3)C(=O)N2[C@@H]1C(=O)O (stereo partly specified),1%,14µM*,x,x,x
NC(=S)NCCC[C@H](N)C(=O)O,50µM*,x,x,x,x
CSCCC(NS(=O)(=O)c1ccc2c(c1)oc(=O)n2C)C(=O)NCCc1ccc(C)cc1 (stereo unspecified),10%,0%,-5%,1%,x
O=C(/C=C/c1ccc(Br)o1)NCc1ccccc1,89µM*,-18%,-2%,u,-20%
O=C(Nc1cnc(N2CCN(c3ccccc3)CC2)c(C(=O)O)c1)c1cccs1,3%,-5%,u,0%,x
Cc1ccc(-c2ccccc2NC(=O)CS(=O)CC(=O)Nc2ccc(C)c(Cl)c2)o1 (stereo unspecified),45µM*,-5%,0%,u,-1%
CC1c2ccccc2CN1CC1=NCCN1 (stereo unspecified),-5%,x,x,x,x
COc1ccc2cc1Oc1ccc(cc1)CC1c3cc(c(OC)cc3CCN1C)Oc1c(OC)c(OC)c(OC)c3c1C(C2)N(C)CC3 (stereo unspecified),45µM*,x,x,x,x
CO[C@H]1/C=C/O[C@@]2(C)Oc3c(C)c(O)c4c(O)c(c(/C=N\N5CCN(C6CCCC6)CC5)c(O)c4c3C2=O)NC(=O)/C(C)=C\C=C\[C@H](C)[C@H](O)[C@@H](C)[C@@H](O)[C@@H](C)[C@H](OC(C)=O)[C@@H]1C,11µM*,55%,x,x,x
Cc1cc(=O)[nH]c(N/N=C/C2=C(N3CCOCC3)C(=C\c3ccc(Cl)cc3)/CC2)n1,89µM*,2%,0%,13%,-2%
CCOC(=O)CC1=NN(c2ccccc2)C(=O)/C1=C\c1ccc(OC)cc1OC,50µM*,u,6%,-18%,0%
CCC(C)[C@H](NC(=O)[C@@H]1Cc2c([nH]c3ccccc23)C2c3ccccc3C(=O)N21)C(=O)N1CCC[C@@H]1C(=O)O (stereo partly specified),-32%,u,1%,-19%,-4%
O=C1C=CC(=O)N1c1ccc(OC(F)F)cc1,16µM*,-16%,-7%,-1%,u
COC(=O)c1ccc(-c2ccc(C(c3c(C)[nH][nH]c3=O)c3c(C)[nH][nH]c3=O)o2)cc1,35µM*,-10%,-10%,u,-10%
Cc1ccc(Nc2ccccc2)cc1,7%,-13%,i,-7%,-13%
CCc1cc2c(=O)n(Cc3ccco3)c(SCc3c(C)noc3C)nc2s1,79µM*,2%,-4%,36%,0%
Cc1ccccc1C1=C/C(=C(\SS/C(C(=O)c2ccc(OCC(=O)O)c(Cl)c2Cl)=C2\C=C(c3ccccc3C)SS2)C(=O)c2ccc(OCC(=O)O)c(Cl)c2Cl)SS1,40µM*,u,u,x,x
COc1cccc(CNc2ccc3[nH]c(=O)[nH]c3c2)c1OCc1ccccc1,-15%,16µM*,i,-2%,-5%
CC1=CC2C(CC1=O)C(C)=CCC2C(C)C (stereo unspecified),-19%,x,x,x,x
N#CCCn1c(=O)c(-c2ccc(F)cc2)nc2cnc(Oc3cccc(Cl)c3)nc21,1%,x,x,x,x
NC(=O)c1ccc2[nH]ccc2c1,14%,x,x,x,x
NNC(=O)c1[nH]c2ccc([N+](=O)[O-])cc2c1-c1ccccc1,79µM*,-4%,-2%,5%,0%

# High-throughput results from PubChem BioAssay.
